Reference: the supplement of paper PMC10849652
Of roughly 7,900 targets only a part is listed; those with a hit were picked by preference. About 0.6% of all pairs of compound and target were hits. A number with no mark means an inactive call.

Experiments:
Test in all cases: log2 fold change, soluble protein after heating vs DMSO (PISA); higher = thermal stabilisation; K562 cells, 10 uM, 30 min; active = over 0.2 and 3.5 SD of the protein, either way, in both replicates (recomputed)
[1] = compound: Cc1ccc(NC(=O)c2ccc(CN3CC[C@H](N(C)C)C3)c(C(F)(F)F)c2)cc1Nc1nccc(-c2cncnc2)n1 [bafetinib]
Procedure, shortened: (§1)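 Values are thermal stability changes relative to control samples and are taken from duplicates. They are stated as log2 fold changes. Before quantification by TMTpro 16plex LC-MS/MS with equalised channel sums, K562 cells at 2×10^6 cells/mL were treated with 10 μM compound for 30 min, heated in aliquots for 3 min across 48°C-58°C, pooled, extracted in PBS with 0.5% NP-40 at 4°C, and centrifuged at 21,000xg for 90 min to give the soluble supernatant.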

[2] = compound: Cc1cccc(CC(=O)N2CCc3c2ccc(-c2cn(C)c4ncnc(N)c24)c3F)n1
Procedure, shortened: as §1

[3] = compound: Cc1cn(-c2cc(NC(=O)c3ccc(C)c(Nc4nccc(-c5cccnc5)n4)c3)cc(C(F)(F)F)c2)cn1 [nilotinib]
Procedure, shortened: as §1

[4] = compound: Cc1nc(Nc2n[nH]c3c2CN(C(=O)N[C@H](CN(C)C)c2ccccc2)C3(C)C)c2sccc2n1
Procedure, shortened: as §1

[5] = compound: Cc1nc(Nc2ncc(C(=O)Nc3c(C)cccc3Cl)s2)cc(N2CCN(CCO)CC2)n1 [dasatinib]
Procedure, shortened: as §1

[6] = compound: Cc1ncc(-c2ccnc(Nc3ccc(S(C)(=O)=O)cc3)n2)n1C(C)C
Procedure, shortened: as §1

[7] = compound: Cn1cc(-c2ccc3c(c2)CCN3C(=O)Cc2cccc(C(F)(F)F)c2)c2c(N)ncnc21
Procedure, shortened: as §1

[8] = compound: Cn1cc(-c2ccc3nnc(C(F)(F)c4ccc5ncccc5c4)n3n2)cn1
Procedure, shortened: as §1

[9] = compound: Cn1cncc1[C@@](N)(c1ccc(Cl)cc1)c1ccc2c(c1)c(-c1cccc(Cl)c1)cc(=O)n2C [tipifarnib]
Procedure, shortened: as §1

[10] = compound: FC(F)(F)c1ccc(/C=C/c2nc(COc3ccc(CCCCn4ccnn4)cc3)co2)cc1 [mubritinib]
Procedure, shortened: as §1

[11] = compound: NC(=O)Nc1cc(-c2cccc(F)c2)sc1C(=O)N[C@H]1CCCNC1
Procedure, shortened: as §1

[12] = compound: NC(=O)c1cnc(N[C@@H]2CCCC[C@@H]2N)nc1Nc1cccc(-n2nccn2)c1
Procedure, shortened: as §1

[13] = compound: NC1(c2ccc(-c3nc4ccn5c(=O)[nH]nc5c4cc3-c3ccccc3)cc2)CCC1
Procedure, shortened: as §1

[14] = compound: NCC(=O)Nc1ccc(-n2nc(C(F)(F)F)cc2-c2ccc3c(ccc4ccccc43)c2)cc1
Procedure, shortened: as §1

[15] = compound: Nc1ccccc1NC(=O)c1ccc(CNC(=O)OCc2cccnc2)cc1 [entinostat]
Procedure, shortened: as §1

[16] = compound: O=C(CCCCCCC(=O)Nc1ccccc1)NO [vorinostat]
Procedure, shortened: as §1

[17] = compound: O=C(CCCCCCNC(=O)c1cnc(N(c2ccccc2)c2ccccc2Cl)nc1)NO [citarinostat]
Procedure, shortened: as §1

[18] = compound: O=C(O)c1ccc2c(c1)nc(Nc1cccc(Cl)c1)c1ccncc12 [silmitasertib]
Procedure, shortened: as §1

[19] = compound: O=C1NC(=O)C(c2cnc3ccccn23)=C1c1cn2c3c(cc(F)cc13)CN(C(=O)N1CCCCC1)CC2
Procedure, shortened: as §1

[20] = compound: c1cc(OCCN2CCCCC2)cc(-c2n[nH]c3ccc(-c4nnc[nH]4)cc23)c1
Procedure, shortened: as §1

UniProt Q92797, sequence (Q92797 whole entry, looked up): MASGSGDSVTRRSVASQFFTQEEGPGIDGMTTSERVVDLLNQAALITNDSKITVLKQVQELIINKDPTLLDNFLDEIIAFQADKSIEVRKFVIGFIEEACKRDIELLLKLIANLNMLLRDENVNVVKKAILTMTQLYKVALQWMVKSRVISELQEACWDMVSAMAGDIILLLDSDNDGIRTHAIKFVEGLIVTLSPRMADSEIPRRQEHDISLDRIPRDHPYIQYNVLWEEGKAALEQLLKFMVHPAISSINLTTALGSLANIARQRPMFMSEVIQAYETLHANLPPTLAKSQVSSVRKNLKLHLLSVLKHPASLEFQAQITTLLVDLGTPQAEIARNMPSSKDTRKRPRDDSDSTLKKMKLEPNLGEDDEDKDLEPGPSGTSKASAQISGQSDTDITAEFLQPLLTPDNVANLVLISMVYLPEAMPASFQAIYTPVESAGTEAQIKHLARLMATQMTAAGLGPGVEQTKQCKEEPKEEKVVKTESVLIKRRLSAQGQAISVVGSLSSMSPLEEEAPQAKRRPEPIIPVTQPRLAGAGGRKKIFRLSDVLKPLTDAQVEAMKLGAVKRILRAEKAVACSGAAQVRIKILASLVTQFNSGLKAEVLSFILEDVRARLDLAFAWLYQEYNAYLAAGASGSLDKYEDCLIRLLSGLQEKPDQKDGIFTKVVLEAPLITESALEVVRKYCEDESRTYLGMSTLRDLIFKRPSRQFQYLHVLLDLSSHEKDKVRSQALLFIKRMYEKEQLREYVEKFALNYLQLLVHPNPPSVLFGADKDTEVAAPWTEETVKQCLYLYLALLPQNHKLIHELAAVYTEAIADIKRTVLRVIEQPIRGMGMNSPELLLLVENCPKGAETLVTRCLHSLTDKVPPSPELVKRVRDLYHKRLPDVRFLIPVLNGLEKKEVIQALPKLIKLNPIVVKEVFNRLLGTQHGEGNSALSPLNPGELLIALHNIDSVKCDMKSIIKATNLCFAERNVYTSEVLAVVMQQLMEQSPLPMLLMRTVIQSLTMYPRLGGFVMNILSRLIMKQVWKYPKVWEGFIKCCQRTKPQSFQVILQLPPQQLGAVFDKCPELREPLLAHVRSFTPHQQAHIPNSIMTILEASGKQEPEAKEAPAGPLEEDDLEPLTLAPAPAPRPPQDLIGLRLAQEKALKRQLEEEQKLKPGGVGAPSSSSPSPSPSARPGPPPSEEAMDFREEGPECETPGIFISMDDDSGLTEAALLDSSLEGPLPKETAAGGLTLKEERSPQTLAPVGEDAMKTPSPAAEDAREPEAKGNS
UniProt Q9NUY8, sequence (Q9NUY8 whole entry, looked up): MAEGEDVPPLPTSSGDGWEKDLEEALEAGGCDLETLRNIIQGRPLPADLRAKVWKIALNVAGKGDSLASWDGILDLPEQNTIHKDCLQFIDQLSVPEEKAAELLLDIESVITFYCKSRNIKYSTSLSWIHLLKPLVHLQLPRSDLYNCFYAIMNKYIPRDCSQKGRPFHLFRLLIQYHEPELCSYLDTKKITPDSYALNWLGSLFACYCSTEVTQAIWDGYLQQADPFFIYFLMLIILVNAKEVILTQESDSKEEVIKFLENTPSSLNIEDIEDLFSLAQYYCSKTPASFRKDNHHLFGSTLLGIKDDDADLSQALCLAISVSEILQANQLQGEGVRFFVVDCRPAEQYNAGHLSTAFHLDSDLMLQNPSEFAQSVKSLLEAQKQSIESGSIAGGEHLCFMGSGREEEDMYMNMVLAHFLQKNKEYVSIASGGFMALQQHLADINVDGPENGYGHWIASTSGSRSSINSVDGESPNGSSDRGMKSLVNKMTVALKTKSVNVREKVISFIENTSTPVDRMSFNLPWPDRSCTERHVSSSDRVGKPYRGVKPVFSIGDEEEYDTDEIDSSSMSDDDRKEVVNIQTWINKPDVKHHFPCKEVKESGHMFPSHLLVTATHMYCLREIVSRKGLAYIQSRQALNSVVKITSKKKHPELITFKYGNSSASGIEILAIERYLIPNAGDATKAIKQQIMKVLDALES
UniProt Q05519, sequence (Q05519 whole entry, looked up): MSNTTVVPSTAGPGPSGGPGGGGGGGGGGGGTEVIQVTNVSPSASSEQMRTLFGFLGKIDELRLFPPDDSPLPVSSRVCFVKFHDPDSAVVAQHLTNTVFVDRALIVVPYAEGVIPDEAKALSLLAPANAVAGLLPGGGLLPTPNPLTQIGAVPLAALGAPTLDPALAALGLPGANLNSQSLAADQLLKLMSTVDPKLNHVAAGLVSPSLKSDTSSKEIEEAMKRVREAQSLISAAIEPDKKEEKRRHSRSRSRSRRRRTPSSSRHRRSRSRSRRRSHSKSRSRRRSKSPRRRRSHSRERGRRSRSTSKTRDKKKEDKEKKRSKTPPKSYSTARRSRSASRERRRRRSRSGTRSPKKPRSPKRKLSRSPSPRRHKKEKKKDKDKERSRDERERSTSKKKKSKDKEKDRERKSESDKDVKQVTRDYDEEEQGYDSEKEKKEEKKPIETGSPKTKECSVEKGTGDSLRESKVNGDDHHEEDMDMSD
UniProt Q92844, sequence (Q92844 whole entry, looked up): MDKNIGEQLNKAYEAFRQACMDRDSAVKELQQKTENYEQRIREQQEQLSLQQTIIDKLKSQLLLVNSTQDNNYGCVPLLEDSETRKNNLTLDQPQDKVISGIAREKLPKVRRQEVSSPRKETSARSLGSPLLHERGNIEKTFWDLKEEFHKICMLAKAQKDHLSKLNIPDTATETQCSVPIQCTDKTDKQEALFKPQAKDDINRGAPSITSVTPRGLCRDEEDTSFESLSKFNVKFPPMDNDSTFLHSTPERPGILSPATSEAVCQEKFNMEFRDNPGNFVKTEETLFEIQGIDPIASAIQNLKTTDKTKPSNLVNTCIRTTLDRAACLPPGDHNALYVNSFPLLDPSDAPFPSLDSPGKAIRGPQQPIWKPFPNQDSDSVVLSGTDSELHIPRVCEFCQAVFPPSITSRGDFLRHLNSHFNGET
UniProt Q15208, sequence (Q15208 whole entry, looked up): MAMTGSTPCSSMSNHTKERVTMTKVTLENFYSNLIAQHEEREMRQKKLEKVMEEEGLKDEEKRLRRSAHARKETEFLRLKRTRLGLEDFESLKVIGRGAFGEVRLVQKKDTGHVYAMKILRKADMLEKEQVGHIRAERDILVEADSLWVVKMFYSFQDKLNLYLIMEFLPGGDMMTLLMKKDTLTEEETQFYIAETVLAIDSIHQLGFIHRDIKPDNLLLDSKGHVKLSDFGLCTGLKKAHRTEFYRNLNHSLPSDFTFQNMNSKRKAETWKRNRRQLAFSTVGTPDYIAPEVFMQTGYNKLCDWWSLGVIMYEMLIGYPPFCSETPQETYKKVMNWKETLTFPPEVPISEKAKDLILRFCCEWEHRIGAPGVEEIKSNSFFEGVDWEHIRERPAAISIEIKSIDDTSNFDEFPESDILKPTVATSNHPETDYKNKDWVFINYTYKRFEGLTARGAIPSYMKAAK
UniProt O75494, sequence (O75494 whole entry, looked up): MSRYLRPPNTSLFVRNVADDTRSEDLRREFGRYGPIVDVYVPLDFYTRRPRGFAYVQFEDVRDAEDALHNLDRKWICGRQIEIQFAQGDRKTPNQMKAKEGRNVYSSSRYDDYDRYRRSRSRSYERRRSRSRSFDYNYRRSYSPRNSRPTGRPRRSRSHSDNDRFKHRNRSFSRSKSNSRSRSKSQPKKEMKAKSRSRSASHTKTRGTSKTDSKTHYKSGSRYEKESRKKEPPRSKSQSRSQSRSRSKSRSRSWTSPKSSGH
UniProt Q9BUA3, sequence (Q9BUA3 whole entry, looked up): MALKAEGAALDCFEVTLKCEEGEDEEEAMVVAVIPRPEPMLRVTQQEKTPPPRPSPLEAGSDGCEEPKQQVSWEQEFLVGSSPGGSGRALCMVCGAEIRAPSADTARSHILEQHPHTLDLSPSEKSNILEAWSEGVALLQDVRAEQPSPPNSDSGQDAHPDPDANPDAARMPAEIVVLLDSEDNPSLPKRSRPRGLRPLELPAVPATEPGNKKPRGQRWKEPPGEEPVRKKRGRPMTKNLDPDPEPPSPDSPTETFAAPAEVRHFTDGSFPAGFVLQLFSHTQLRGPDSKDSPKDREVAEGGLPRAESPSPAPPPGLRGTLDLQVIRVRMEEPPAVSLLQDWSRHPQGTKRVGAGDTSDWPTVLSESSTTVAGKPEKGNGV
UniProt Q02447, sequence (Q02447 whole entry, looked up): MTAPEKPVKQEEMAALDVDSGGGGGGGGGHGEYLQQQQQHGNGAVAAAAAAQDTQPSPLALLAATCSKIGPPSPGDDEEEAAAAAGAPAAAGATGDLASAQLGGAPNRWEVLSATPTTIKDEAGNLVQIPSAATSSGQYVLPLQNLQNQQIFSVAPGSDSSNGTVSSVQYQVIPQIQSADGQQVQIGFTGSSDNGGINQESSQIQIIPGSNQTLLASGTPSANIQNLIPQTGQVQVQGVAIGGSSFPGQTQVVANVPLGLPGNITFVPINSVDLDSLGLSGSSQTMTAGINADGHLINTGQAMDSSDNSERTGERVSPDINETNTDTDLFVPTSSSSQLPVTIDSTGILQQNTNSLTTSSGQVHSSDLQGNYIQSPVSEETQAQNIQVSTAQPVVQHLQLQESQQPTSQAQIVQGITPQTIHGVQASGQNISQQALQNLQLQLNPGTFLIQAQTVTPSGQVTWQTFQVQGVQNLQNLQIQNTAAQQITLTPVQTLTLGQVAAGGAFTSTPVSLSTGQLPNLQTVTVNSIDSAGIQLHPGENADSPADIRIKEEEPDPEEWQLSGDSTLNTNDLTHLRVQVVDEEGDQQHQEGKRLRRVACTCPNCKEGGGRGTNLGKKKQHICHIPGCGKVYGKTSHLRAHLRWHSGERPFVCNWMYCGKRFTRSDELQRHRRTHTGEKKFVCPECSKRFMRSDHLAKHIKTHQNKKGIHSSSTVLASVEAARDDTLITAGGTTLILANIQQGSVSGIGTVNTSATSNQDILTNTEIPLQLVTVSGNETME

Row | Target | log2 fold change [1] | log2 fold change [2] | log2 fold change [3] | log2 fold change [4] | log2 fold change [5] | log2 fold change [6] | log2 fold change [7] | log2 fold change [8] | log2 fold change [9] | log2 fold change [10] | log2 fold change [11] | log2 fold change [12] | log2 fold change [13] | log2 fold change [14] | log2 fold change [15] | log2 fold change [16] | log2 fold change [17] | log2 fold change [18] | log2 fold change [19] | log2 fold change [20]
1 | SRSF10 (UniProt O75494) | 0.044 | -0.1 | 0.089 | -0.079 | 0.336 | 0.076 | -0.498 | -0.173 | 0.215 | -0.089 | 0.059 | -0.096 | 0.444 | 0.063 | -0.047 | 0.048 | -0.153 | 0.103 | 0.304 | -0.152
2 | TANK (UniProt Q92844) | -0.049 | -0.106 | 0.054 | 0.337 (active) | -0.025 | 0.082 | -0.021 | -0.036 | -0.016 | 0.03 | 0.076 | 0.041 | -0.035 | 0.023 | -0.001 | -0.084 | -0.022 | 0.064 | 0.028 | 0.01
3 | SPINDOC (UniProt Q9BUA3) | -0.149 | -0.031 | 0.049 | -0.458 (active) | -0.105 | -0.127 | -0.085 | -0.044 | 0.046 | 0.04 | 0.09 | 0.003 | 0.014 | -0.061 | -0.188 | -0.014 | -0.106 | -0.061 | -0.102 | 0.053
4 | TBC1D23 (UniProt Q9NUY8) | -0.141 | 0.041 | -0.113 | -0.032 | -0.155 | -0.056 | 0.025 | 0.006 | 0.003 | -0.011 | 0.015 | -0.135 | -0.33 (active) | -0.009 | 0.06 | 0.115 | 0.045 | 0.02 | -0.073 | -0.047
5 | SYMPK (UniProt Q92797) | -0.027 | 0.036 | -0.192 | -0.001 | -0.156 | 0.037 | -0.017 | -0.043 | -0.152 | 0.015 | -0.018 | 0.012 | -0.287 | -0.08 | 0.025 | 0.11 | 0.051 | 0.167 | 0.033 | -0.037
6 | SRSF11 (UniProt Q05519) | 0.071 | 0.105 | -0.024 | -1.01 (active) | -0.034 | -0.001 | -0.078 | 0.015 | -0.029 | -0.01 | -0.183 | -0.032 | -0.063 | -0.074 | 0.018 | 0.06 | 0.046 | -0.099 | 0.037 | -0.038
7 | STK38 (UniProt Q15208) | 0.054 | 0 | -0.105 | -0.343 (active) | -0.136 | 0.009 | 0.035 | 0.008 | -0.079 | -0.083 | -0.072 | -0.077 | -0.11 | -0.062 | 0.129 | 0.016 | 0.097 | 0.061 | 0.004 | -0.086
8 | SP3 (UniProt Q02447) | 0.022 | -0.018 | -0.01 | 0.093 | 0 | -0.042 | -0.044 | 0.103 | -0.041 | -0.045 | 0.15 | -0.011 | -0.033 | 0.025 | 0.027 | -0.026 | -0.147 | 0.046 | -0.02 | 0.04
